# Reference: ChEMBL document CHEMBL1961873, “Compounds: GSK PKIS; Assays: Nanosyn kinase panel” (2012)
# Several values for one entry are separate records, joined by “and”; a condition that tells them apart may be missing. Equal entries are not always repeated.
# Experiments:
# [1] = target: Tyrosine-protein kinase Fer (Homo sapiens) (UniProt P16591); details: at 1 µM
# [2] = target: Tyrosine-protein kinase Fes/Fps (Homo sapiens) (UniProt P07332); details: at 0.1 µM
# [3] = target: Tyrosine-protein kinase Fes/Fps (Homo sapiens) (UniProt P07332); details: at 1 µM
# [4] = target: Fibroblast growth factor receptor 1 (Homo sapiens) (UniProt P11362); details: at 0.1 µM
# [5] = target: Fibroblast growth factor receptor 1 (Homo sapiens) (UniProt P11362); details: at 1 µM
# [6] = target: Fibroblast growth factor receptor 2 (Homo sapiens) (UniProt P21802); details: at 0.1 µM
# [7] = target: Fibroblast growth factor receptor 2 (Homo sapiens) (UniProt P21802); details: at 1 µM
# [8] = target: Fibroblast growth factor receptor 3 (Homo sapiens) (UniProt P22607); details: at 0.1 µM
# [9] = target: Fibroblast growth factor receptor 3 (Homo sapiens) (UniProt P22607); details: at 1 µM
# [10] = target: Fibroblast growth factor receptor 4 (Homo sapiens) (UniProt P22455); details: at 0.1 µM
# [11] = target: Fibroblast growth factor receptor 4 (Homo sapiens) (UniProt P22455); details: at 1 µM
# [12] = target: Tyrosine-protein kinase Fgr (Homo sapiens) (UniProt P09769); details: at 0.1 µM
# [13] = target: Tyrosine-protein kinase Fgr (Homo sapiens) (UniProt P09769); details: at 1 µM
# [14] = target: Vascular endothelial growth factor receptor 1 (Homo sapiens) (UniProt P17948); details: at 0.1 µM
# [15] = target: Vascular endothelial growth factor receptor 1 (Homo sapiens) (UniProt P17948); details: at 1 µM
# [16] = target: Receptor-type tyrosine-protein kinase FLT3 (Homo sapiens) (UniProt P36888); details: at 0.1 µM
# [17] = target: Receptor-type tyrosine-protein kinase FLT3 (Homo sapiens) (UniProt P36888); details: at 1 µM
# [18] = test system: T1, Receptor-type tyrosine-protein kinase FLT3 (Homo sapiens), P36888 [D835Y]; details: at 0.1 µM
# T1 sequence (whole entry): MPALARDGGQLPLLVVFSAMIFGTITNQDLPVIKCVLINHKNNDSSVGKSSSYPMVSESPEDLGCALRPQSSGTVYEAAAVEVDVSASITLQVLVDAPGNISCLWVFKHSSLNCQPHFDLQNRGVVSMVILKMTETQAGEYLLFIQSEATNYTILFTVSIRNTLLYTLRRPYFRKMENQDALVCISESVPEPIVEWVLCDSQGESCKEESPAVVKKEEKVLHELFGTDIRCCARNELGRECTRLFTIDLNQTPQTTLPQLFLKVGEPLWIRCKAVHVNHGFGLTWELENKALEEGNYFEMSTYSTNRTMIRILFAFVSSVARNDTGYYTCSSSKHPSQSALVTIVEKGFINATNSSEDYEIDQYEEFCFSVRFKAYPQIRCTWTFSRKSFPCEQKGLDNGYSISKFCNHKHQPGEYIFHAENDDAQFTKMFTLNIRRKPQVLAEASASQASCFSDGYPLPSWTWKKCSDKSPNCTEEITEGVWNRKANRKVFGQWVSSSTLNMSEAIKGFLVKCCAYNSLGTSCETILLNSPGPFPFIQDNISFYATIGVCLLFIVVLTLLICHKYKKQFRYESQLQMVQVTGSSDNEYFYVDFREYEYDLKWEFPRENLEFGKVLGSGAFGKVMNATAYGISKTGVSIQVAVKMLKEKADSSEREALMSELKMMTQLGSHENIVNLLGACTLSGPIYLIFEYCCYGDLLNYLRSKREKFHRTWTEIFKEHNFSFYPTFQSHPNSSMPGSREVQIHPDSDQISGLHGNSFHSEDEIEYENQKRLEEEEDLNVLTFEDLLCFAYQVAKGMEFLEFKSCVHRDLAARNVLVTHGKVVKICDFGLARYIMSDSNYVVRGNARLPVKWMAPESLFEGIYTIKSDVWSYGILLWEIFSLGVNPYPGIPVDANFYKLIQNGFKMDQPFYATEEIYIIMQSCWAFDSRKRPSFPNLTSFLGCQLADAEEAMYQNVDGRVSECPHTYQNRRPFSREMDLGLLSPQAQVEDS
# [19] = target: Non-receptor tyrosine-protein kinase TYK2 (Homo sapiens) (UniProt P29597); details: at 1 µM;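 further: values are mean percent inhibition of TYK2 kinase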
# [20] = target: T2, Tyrosine-protein kinase receptor TYRO3 (Homo sapiens) (UniProt Q06418); details: at 0.1 µM;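 further: reported percentages are averaged inhibition values of TYRO3 kinase activity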
# T2 sequence (whole entry): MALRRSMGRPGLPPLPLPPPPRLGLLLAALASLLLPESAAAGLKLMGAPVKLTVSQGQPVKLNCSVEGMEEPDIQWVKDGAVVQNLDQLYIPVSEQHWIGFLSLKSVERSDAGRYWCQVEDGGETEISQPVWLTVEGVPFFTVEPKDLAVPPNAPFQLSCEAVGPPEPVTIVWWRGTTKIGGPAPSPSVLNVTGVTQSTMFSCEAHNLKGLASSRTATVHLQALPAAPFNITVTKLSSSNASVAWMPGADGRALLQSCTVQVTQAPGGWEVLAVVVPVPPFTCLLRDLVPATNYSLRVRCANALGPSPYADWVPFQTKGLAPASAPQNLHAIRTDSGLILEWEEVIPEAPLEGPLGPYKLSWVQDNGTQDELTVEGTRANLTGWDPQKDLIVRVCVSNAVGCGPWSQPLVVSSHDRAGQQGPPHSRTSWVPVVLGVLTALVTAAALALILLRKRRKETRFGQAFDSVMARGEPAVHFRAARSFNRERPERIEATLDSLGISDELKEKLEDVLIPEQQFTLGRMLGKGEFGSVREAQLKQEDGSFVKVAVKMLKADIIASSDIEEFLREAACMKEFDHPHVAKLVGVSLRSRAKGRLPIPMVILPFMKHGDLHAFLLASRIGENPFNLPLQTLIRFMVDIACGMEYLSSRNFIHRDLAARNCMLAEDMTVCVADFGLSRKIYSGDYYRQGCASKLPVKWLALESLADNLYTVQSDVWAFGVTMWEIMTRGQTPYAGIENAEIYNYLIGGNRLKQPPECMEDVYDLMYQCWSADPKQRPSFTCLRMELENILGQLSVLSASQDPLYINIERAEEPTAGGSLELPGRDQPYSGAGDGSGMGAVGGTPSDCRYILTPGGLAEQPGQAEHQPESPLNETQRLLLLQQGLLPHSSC
# Sequence of Tyrosine-protein kinase Fes/Fps (Homo sapiens) (P07332 whole entry): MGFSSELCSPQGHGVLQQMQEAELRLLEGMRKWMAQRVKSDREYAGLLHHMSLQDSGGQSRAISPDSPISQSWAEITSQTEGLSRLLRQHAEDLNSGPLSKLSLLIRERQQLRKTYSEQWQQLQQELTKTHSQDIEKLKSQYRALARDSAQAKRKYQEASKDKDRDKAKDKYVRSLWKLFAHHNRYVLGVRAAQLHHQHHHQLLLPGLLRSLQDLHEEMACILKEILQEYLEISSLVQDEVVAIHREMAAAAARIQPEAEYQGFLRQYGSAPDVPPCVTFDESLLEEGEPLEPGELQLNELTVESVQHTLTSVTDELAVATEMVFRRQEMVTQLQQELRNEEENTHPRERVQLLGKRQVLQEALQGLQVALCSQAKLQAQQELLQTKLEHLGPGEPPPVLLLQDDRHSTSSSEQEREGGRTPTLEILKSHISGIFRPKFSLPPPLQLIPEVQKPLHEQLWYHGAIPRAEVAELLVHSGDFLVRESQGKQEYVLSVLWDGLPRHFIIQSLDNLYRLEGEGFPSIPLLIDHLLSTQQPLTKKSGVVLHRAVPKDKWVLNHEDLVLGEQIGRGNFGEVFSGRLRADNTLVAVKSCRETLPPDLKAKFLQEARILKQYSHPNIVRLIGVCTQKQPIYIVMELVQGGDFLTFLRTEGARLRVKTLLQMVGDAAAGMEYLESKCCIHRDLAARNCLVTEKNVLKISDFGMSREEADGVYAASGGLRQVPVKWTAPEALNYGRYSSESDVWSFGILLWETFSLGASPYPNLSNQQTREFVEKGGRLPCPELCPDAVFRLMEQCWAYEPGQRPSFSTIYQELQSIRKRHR
# Sequence of Tyrosine-protein kinase Fer (Homo sapiens) (P16591 whole entry, looked up): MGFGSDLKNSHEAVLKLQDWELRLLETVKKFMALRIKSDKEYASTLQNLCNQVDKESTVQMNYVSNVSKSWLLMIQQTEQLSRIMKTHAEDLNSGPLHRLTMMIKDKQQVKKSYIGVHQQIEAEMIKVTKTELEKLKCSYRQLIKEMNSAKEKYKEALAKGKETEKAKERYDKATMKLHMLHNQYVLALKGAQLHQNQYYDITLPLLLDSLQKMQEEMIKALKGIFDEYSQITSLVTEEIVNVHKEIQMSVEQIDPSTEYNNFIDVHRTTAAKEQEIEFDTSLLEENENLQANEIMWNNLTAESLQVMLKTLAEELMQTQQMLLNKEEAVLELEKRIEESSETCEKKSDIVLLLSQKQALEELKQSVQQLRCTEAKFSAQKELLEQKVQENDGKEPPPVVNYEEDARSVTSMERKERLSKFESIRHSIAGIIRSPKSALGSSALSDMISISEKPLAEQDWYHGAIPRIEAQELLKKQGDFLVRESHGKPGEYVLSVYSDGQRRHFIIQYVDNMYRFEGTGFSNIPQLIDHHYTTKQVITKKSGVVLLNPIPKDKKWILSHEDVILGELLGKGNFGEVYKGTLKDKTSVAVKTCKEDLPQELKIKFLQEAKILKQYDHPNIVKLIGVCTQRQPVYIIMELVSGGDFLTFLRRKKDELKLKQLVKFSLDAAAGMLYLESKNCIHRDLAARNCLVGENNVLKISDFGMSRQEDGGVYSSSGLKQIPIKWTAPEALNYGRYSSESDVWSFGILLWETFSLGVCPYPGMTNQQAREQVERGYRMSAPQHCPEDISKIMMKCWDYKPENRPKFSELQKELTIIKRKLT
# Sequence of Vascular endothelial growth factor receptor 1 (Homo sapiens) (P17948 whole entry): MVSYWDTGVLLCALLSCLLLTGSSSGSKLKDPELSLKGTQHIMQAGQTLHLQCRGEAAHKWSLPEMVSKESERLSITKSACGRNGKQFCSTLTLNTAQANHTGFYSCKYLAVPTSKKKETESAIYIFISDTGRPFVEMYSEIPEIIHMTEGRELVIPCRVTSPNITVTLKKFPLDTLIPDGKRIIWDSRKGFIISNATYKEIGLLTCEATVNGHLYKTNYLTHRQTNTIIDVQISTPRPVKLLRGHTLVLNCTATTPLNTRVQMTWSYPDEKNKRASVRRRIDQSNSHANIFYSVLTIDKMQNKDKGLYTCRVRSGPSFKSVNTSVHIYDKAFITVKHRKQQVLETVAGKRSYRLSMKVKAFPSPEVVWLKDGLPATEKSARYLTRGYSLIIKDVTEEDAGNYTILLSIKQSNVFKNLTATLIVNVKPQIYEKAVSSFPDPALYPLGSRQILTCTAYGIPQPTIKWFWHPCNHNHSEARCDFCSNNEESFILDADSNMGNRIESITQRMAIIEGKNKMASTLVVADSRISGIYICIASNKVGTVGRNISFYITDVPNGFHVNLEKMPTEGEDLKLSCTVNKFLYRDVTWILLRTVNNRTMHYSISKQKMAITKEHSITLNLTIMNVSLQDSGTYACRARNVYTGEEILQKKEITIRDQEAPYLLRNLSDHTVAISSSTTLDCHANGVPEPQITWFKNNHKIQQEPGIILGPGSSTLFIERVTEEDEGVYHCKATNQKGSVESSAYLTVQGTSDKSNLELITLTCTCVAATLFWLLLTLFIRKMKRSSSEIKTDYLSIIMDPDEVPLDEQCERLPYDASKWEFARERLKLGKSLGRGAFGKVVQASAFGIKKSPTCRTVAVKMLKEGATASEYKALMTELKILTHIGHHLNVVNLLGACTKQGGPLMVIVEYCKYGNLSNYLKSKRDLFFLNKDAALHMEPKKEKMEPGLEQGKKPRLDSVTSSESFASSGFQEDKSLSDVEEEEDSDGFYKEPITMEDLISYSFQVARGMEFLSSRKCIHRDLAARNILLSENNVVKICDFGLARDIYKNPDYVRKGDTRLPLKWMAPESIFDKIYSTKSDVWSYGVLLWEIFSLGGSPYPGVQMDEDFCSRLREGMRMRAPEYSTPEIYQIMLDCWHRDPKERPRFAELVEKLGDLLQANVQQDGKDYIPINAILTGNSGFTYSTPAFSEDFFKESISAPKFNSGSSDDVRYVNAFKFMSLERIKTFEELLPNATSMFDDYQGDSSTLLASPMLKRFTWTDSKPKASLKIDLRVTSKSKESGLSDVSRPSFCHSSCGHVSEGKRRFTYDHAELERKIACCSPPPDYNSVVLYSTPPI
# Sequence of Fibroblast growth factor receptor 4 (Homo sapiens) (P22455 22-802 limits assumed): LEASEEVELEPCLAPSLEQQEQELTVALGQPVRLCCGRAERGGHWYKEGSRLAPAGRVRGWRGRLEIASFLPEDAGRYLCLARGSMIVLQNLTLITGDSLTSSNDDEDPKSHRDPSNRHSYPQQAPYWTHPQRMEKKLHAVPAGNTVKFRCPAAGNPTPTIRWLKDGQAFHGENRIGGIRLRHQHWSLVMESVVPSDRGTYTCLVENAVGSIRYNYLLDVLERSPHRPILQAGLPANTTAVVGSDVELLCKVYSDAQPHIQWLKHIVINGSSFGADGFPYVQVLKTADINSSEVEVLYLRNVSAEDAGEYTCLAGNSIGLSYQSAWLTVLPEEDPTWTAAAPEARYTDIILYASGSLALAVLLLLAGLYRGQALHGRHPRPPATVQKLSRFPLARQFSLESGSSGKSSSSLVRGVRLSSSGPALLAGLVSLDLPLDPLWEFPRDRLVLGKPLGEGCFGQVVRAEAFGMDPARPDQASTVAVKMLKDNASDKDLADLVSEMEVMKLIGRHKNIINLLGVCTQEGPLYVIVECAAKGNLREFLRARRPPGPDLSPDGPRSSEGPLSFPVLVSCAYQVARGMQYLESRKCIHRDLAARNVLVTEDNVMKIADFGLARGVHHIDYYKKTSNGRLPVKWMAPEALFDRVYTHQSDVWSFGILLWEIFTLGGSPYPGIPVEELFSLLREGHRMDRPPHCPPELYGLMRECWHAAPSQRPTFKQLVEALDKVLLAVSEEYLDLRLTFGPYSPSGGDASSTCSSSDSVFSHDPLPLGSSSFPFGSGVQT
# Sequence of Tyrosine-protein kinase Fgr (Homo sapiens) (P09769 2-529 limits assumed): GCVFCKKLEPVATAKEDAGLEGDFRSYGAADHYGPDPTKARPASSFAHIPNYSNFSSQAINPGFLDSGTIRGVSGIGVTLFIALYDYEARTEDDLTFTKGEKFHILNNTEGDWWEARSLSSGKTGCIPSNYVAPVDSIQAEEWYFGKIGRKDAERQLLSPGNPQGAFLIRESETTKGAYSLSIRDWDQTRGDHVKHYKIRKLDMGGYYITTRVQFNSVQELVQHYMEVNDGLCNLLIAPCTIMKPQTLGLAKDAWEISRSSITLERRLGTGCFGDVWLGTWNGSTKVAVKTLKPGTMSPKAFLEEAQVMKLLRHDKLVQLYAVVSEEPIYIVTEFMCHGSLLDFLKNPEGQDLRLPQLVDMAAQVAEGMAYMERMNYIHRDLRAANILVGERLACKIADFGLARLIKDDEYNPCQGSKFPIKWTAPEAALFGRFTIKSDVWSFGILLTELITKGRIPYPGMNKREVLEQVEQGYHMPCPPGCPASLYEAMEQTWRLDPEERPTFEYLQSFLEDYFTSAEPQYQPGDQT
# Sequence of Fibroblast growth factor receptor 3 (Homo sapiens) (P22607 23-806 limits assumed): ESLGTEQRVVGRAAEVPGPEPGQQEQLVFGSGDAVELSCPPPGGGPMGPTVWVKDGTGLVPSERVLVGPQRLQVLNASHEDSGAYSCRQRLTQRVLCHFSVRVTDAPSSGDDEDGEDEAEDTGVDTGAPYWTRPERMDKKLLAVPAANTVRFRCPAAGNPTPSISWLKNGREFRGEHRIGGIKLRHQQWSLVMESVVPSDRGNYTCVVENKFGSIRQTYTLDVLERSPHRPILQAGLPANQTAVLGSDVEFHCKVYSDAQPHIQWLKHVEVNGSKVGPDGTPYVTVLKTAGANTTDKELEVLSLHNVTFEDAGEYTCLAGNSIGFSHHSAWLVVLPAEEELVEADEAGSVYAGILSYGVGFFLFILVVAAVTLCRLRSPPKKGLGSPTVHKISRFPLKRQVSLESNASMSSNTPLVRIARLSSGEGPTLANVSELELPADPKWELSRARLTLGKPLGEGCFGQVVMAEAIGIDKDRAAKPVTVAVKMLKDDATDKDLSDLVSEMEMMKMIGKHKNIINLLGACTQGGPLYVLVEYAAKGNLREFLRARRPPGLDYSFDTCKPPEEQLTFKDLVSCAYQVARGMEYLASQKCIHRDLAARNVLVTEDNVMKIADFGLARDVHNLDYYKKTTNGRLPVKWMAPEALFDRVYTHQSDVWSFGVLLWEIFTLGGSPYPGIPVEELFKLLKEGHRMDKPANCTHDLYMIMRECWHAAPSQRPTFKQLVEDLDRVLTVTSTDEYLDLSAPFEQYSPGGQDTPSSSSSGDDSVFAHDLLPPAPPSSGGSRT
SMILES,inhibition [1],inhibition [2],inhibition [3],inhibition [4],inhibition [5],inhibition [6],inhibition [7],inhibition [8],inhibition [9],inhibition [10],inhibition [11],inhibition [12],inhibition [13],inhibition [14],inhibition [15],inhibition [16],inhibition [17],inhibition [18],inhibition [19],inhibition [20]
NS(=O)(=O)c1ccc(N/N=C2\C(=O)Nc3cccc(CCc4ccncc4)c32)cc1,5.66%,0.64%,-0.42%,5.09%,16.7%,7.6%,18.2%,6.3%,19.2%,4.76%,1.66%,4.48%,10.8%,5.3%,12%,64.3%,79.3%,50.7%,-1.59%,0.03%
COc1ccc(-c2nn3ncccc3c2-c2ccnc(Nc3ccc(F)c(F)c3)n2)cc1,7.64%,2.66%,2.57%,4.92%,0.84%,5.14%,7.4%,5.17%,7.65%,1.42%,0.82%,20.4%,60.8%,2.48%,6.3%,2.32%,4.16%,4.75%,-1.25%,3.56%
COC(=O)Nc1nc2ccc(Oc3ccc(NC(=O)Nc4cc(C(F)(F)F)ccc4F)cc3)cc2s1,6.3%,0.15%,0.99%,4.86%,16.9%,2.26%,29.7%,5.73%,11.5%,0.42%,3.25%,1.85%,9.94%,36%,78.1%,11.2%,47.1%,-0.17%,1.02%,6.26%
CCS(=O)(=O)c1ccc(OC)c(Nc2ncc(-c3cccc(C(C)=O)c3)o2)c1,3.06%,1.69%,2.72%,4.89%,12.9%,17.2%,52.6%,20%,60%,1.41%,3.95%,13.2%,44.4%,3.88%,17.2%,19.1%,69.8%,55.7%,-1.19%,5.67%
CCn1c(-c2nonc2N)nc2cncc(C(=O)NCCNC)c21,3.14%,4.48%,4.8%,2.05%,4.72%,3.81%,5.33%,2%,5.02%,0.72%,1.09%,1.3%,4.66%,2.02%,3.5%,0.34%,4.29%,-3.83%,-3.99%,3.7%
O=C(O[C@H]1CN[C@H](C#Cc2cc3ncnc(Nc4ccc(OCc5cccc(F)c5)c(Cl)c4)c3s2)C1)N1CCOCC1,5.25%,3.88%,3.5%,1.16%,3.49%,6.97%,4.24%,5.89%,6.62%,1.38%,-0.16%,4.25%,1.43%,1.9%,-0.14%,3.48%,2.29%,-1.46%,-3.98%,3.72%
CC1=C(C(=O)Nc2ccc3[nH]ncc3c2)C(c2ccc(F)cc2)N=C(c2ccc(C(F)(F)F)nc2)N1 (stereo not given),2.23%,1.4%,2.21%,6.73%,7.75%,4.37%,9.66%,4.88%,7.89%,0.81%,4.41%,1.36%,7.33%,2.08%,3.96%,-0.83%,4.45%,-1.1%,-2.96%,2.47%
CN1CCC(C(=O)Nc2n[nH]c3nc(-c4ccc(O)cc4)c(Br)cc23)CC1,5.19% and 5.02%,2.73% and 2.03%,2.01% and 1.81%,-1.64% and 2.05%,-0.75% and 5.39%,-0.3% and 14.5%,2.81% and 5.43%,1.48% and 6.04%,1.79% and 4.41%,6.09%,-2.79% and 2.44%,4.74% and 1.32%,4.79% and 3.79%,-0.55% and 2.25%,1.75% and 2.84%,1.75% and 4.1%,5.59% and 2.93%,-2.26% and 1.33%,-0.92% and -0.98%,2.21% and 0.67%
CS(=O)(=O)Nc1ccc(-c2cc(-c3ccccc3)cc(C(N)=O)c2N)cc1,1.1%,1.07%,1.64%,0.45%,3.2%,1.73%,4.95%,-0.12%,8.3%,0.07%,1.17%,-1.31%,1.01%,1.22%,1.42%,6%,4.94%,-2.16%,-2.96%,0.01%
